# According to PubChem BioAssay (NCI):
# About 79,000 compounds went through this panel and 15% of them were active in at least one assay; those are over-represented in the sample as a whole. Values without a mark were called inactive. Active and inactive are the calls of the source. Rule as the data show it: active = growth inhibition above about 70%; inactive = the rest.
# Experiments:
# [1] = NCI Yeast Anticancer Drug Screen. Data for the rad50 strain (AID 155);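 also: 0% = growth of vehicle-only cultures of the same strain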; conditions: S. cerevisiae rad50 strain growth inhibition, stronger effect = higher value
# How it was run: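 Relative growth inhibition (compound vs vehicle) was measured in yeast with a defined repair-gene alteration.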
# [2] = NCI Yeast Anticancer Drug Screen. Data for the mec2-1 strain (AID 157); conditions: S. cerevisiae mec2-1 strain, stronger effect = higher value
# How it was run: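 Mutant yeast (mec2-1) grown with compound; growth inhibition relative to vehicle control reported.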
# [3] = NCI Yeast Anticancer Drug Screen. Data for the sgs1 mgt1 strain (AID 161);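 also: 0% = growth of cultures given vehicle only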; conditions: S. cerevisiae sgs1 mgt1 strain, stronger effect = higher value
# How it was run: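 Percent growth inhibition was derived by comparing compound-exposed mutant yeast with vehicle-exposed cultures. The strain carries alterations in DNA damage repair.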
# [4] = NCI Yeast Anticancer Drug Screen. Data for the cln2 rad14 strain (AID 165);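 also: 0% = growth equal to vehicle treated cultures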; conditions: S. cerevisiae cln2 rad14 strain, stronger effect = higher value
# How it was run: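 Readout is yeast growth inhibition versus vehicle-treated controls, using a strain with cln2 and rad14 alterations exposed to compound.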
# [5] = NCI Yeast Anticancer Drug Screen. Data for the bub3 strain (AID 167); conditions: S. cerevisiae bub3 mutant strain, stronger effect = higher value
# How it was run: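 Screening used yeast with an engineered genetic alteration affecting cell cycle control. Compound-exposed cultures were compared with vehicle cultures, and reduced growth was taken as inhibition.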
# [6] = NCI Yeast Anticancer Drug Screen. Data for the mlh1 rad18 strain (AID 175); conditions: S. cerevisiae mlh1 rad18 strain growth inhibition, stronger effect = higher value
# How it was run: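 Genetically defined yeast (DNA repair-deficient) exposed to compounds; growth inhibition determined relative to vehicle.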
# [7] = at 5.0 µM (retest, dose inferred, filed as 0.5)
# [8] = at 50.0 µM (retest, dose inferred, filed as 5.0)
SMILES,"growth inhibition [1, 7]","growth inhibition [1, 8]",growth inhibition ([1]; at 50.0 µM),"growth inhibition [2, 7]","growth inhibition [2, 8]",growth inhibition ([2]; at 50.0 µM),"growth inhibition [3, 7]","growth inhibition [3, 8]",growth inhibition ([3]; at 50.0 µM),"growth inhibition [4, 7]","growth inhibition [4, 8]",growth inhibition ([4]; at 50.0 µM),"growth inhibition [5, 7]","growth inhibition [5, 8]",growth inhibition ([5]; at 50.0 µM),"growth inhibition [6, 7]","growth inhibition [6, 8]",growth inhibition ([6]; at 50.0 µM)
C=C1CCCCC1C(C(=O)O)(c1ccccc1)c1ccccc1 (stereo not given),77% (active),98% (active),98.7% (active),71% (active),99% (active),99.3% (active),79% (active),99% (active),99.3% (active),72% (active),99% (active),99.3% (active),51%,99% (active),98.2% (active),92% (active),99% (active),99.5% (active)
CC(=O)Nc1ccc(-c2nnc(SCC(=O)Nc3cccc(Cl)c3)o2)cc1,14%,45%,22.2%,1%,39%,15.6%,10%,33%,55.6%,15%,49%,-33.8%,8%,56%,73.7% (active),2%,71% (active),28.7%
ClC1c2ccccc2Cc2cccnc21 (stereo not given),21%,85% (active),75.3% (active),11%,24%,11.8%,10%,59%,12.2%,4%,22%,-5.1%,7%,48%,-6.6%,8%,76% (active),23.5%
CN(C)CCOC(=O)C1(CCC2CCCCC2)CCCCC1,0%,80% (active),96.9% (active),-1%,17%,30.9%,-2%,57%,60.5%,-3%,37%,18.7%,1%,32%,85% (active),-2%,77% (active),93.3% (active)
O=C(O)c1ccccc1-c1c2cc(I)c(=O)c(I)c-2oc2c(I)c(O)c(I)cc12,20%,98% (active),98.9% (active),15%,99% (active),99.5% (active),12%,97% (active),99.2% (active),5%,98% (active),99% (active),2%,98% (active),98.9% (active),34%,99% (active),98.8% (active)
COC1CC(OC(=O)c2ccccc2)C(OC(=O)c2ccccc2)C(C)O1 (stereo not given),-5%,-4%,9.1%,-2%,-2%,6.1%,-2%,-1%,7.75%,-4%,-12%,-16.4%,44%,64%,83.9% (active),-1%,2%,1.9%
O=C1/C(=C\c2ccc(Cl)cc2Cl)Sc2scc(-c3cccc([N+](=O)[O-])c3)[n+]21,17%,98% (active),85.6% (active),36%,99% (active),86.1% (active),69%,98% (active),89.9% (active),28%,97% (active),88.5% (active),96% (active),97% (active),85.5% (active),23%,99% (active),90.9% (active)
CCCCCCCCCCCCCCCCCC1=NCCN1,6%,98% (active),54%,-4%,98% (active),99.3% (active),1%,98% (active),42%,1%,99% (active),98% (active),8%,98% (active),99.3% (active),-1%,97% (active),99.2% (active)
O=S(=O)(Nc1ccccc1Cl)c1ccccc1,19%,80% (active),74.8% (active),1%,88% (active),81.7% (active),4%,91% (active),78.7% (active),24%,81% (active),73.1% (active),-32%,90% (active),81.1% (active),-2%,84% (active),69.2%
O=C(c1ccccc1)c1cccc2ccccc12,5%,29%,56.2%,-5%,-2%,43%,-2%,30%,52.2%,-2%,-24%,-14.3%,16%,27%,49.7%,-1%,14%,88.2% (active)
